Conditions in all cases: mRNA level, 48 h; actives raise or lower the signal
Read-out in test [1]: DNA damage-inducible transcript 3 (DDIT3), DDIT3 (gene 1649)
Kind of test: LTEA_HepaRG_DDIT3: Life Technologies and Expression Analysis (LTEA) Assay for DNA damage-inducible transcript 3 (DDIT3) using HepaRG (AID 2283488). In outline: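 qRT-PCR readout (Fluidigm TaqMan), housekeeping-normalized to ACTB, GAPDH, POLR2A. HepaRG cells, 48 h exposure, 8-point half-log series from 100 uM in 0.5% DMSO, duplicates. Gain or loss of signal fitted against DMSO baseline.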

Read-out in test [2]: Pro-epidermal growth factor (Homo sapiens) (UniProt P01133)
Kind of test: LTEA_HepaRG_EGF: Life Technologies and Expression Analysis (LTEA) Assay for Epidermal growth factor (EGF) using HepaRG (AID 2283489). In short, it runs like this: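 HepaRG cells (~100,000/well, 48 h pre-culture) exposed in duplicate for 48 h in serum-free induction medium to 8 half-log concentrations up to 100 uM in 0.5% DMSO. EGF mRNA by qRT-PCR, normalized to ACTB/GAPDH/POLR2A; bidirectional fit versus DMSO.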

Read-out in test [3]: Early growth response protein 1 (EGR1) transcription factor, EGR1 (gene 1958)
Kind of test: LTEA_HepaRG_EGR1: Life Technologies and Expression Analysis (LTEA) Assay for Early growth response protein 1 (EGR1) transcription factor using HepaRG (AID 2283490). In outline: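 EGR1 transcript levels quantified by qRT-PCR (Fluidigm arrays) against three housekeeping genes after 48 h chemical exposure of HepaRG cells. Eight-point half-log series topping at 100 uM, 0.5% DMSO vehicle, analyzed for gain or loss.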

Read-out in test [4]: Ezrin (EZR), EZR (gene 7430)
Briefly: LTEA_HepaRG_EZR: Life Technologies and Expression Analysis (LTEA) Assay for Ezrin (EZR) using HepaRG (AID 2283491). In outline: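 Gain or loss of EZR mRNA is scored relative to 0.5% DMSO in human HepaRG cultures treated 48 h with test chemicals in duplicate, eight half-log concentrations from 100 uM.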

Read-out in test [5]: Cytochrome P450 3A7 (Homo sapiens) (UniProt P24462)
Kind of test: LTEA_HepaRG_CYP3A7: Life Technologies and Expression Analysis (LTEA) Assay for CYP3A7 using HepaRG (AID 2283492). In short, it runs like this: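 Differentiated HepaRG cells in serum-free induction medium exposed 48 h in duplicate to 8-point half-log series from 100 uM top in 0.5% DMSO. CYP3A7 mRNA by qRT-PCR, normalized to ACTB/GAPDH/POLR2A, bidirectional fit versus DMSO.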

Read-out in test [6]: CYP3A5 (gene 1577)
Briefly: LTEA_HepaRG_CYP3A5: Life Technologies and Expression Analysis (LTEA) Assay for CYP3A5 using HepaRG (AID 2283493). In outline: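 qRT-PCR read-out: CYP3A5 transcript in HepaRG lysates, housekeeping-normalized (ACTB/GAPDH/POLR2A), fitted bidirectionally against 0.5% DMSO baseline. Exposure 48 h, eight half-log concentrations up to 100 uM, duplicates.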

Read-out in test [7]: Fatty Acid-Binding Protein 1 (FABP1), FABP1 (gene 2168)
Briefly: LTEA_HepaRG_FABP1: Life Technologies and Expression Analysis (LTEA) Assay for Fatty Acid-Binding Protein 1 (FABP1) using HepaRG (AID 2283494). In outline:
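FABP1 expression by TaqMan qRT-PCR, normalised to three housekeeping genes, in HepaRG cells after 48 h chemical treatment. Eight-point half-log series topping at 100 uM in 0.5% DMSO, duplicates; gain or loss fitted relative to vehicle.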

Read-out in test [8]: Cytochrome P450 4A22 (Homo sapiens) (UniProt Q5TCH4)
Briefly: LTEA_HepaRG_CYP4A22: Life Technologies and Expression Analysis (LTEA) Assay for Cytochrome P450 4A22 (CYP4A22) using HepaRG (AID 2283495). In outline:
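Differentiated HepaRG cells in serum-free induction medium exposed 48 h in duplicate to eight half-log concentrations up to 100 uM in 0.5% DMSO. CYP4A22 mRNA quantified by TaqMan qRT-PCR, normalized to ACTB, GAPDH and POLR2A; bidirectional fit versus DMSO.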

Read-out in test [9]: Glutathione S-Transferase (GSTA2), GSTA2 (gene 2939)
Kind of test: LTEA_HepaRG_GSTA2: Life Technologies and Expression Analysis (LTEA) Assay for Glutathione S-Transferase (GSTA2) using HepaRG (AID 2283497). In outline: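 GSTA2 transcript levels came from Fluidigm TaqMan qRT-PCR normalized to three housekeeping genes, fitted in both directions against DMSO. HepaRG cultures received chemicals for 48 h in serum-free induction medium (0.5% DMSO), 8 half-log concentrations up to 100 uM, duplicate.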

Read-out in test [10]: Glutamate-cysteine ligase catalytic (GCLC), GCLC (gene 2729)
Kind of test: LTEA_HepaRG_GCLC: Life Technologies and Expression Analysis (LTEA) Assay for Glutamate-cysteine ligase catalytic (GCLC) using HepaRG (AID 2283498). In short, it runs like this:
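Expression by TaqMan qRT-PCR, normalized to three housekeeping genes (ACTB, GAPDH, POLR2A), with up- or down-regulation fitted against DMSO. HepaRG cells dosed in duplicate for 48 h with 8 half-log concentrations up to 100 uM, vehicle 0.5% DMSO.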

Read-out in test [11]: growth arrest and DNA damage 45 (GADD45G), GADD45G (gene 10912)
Kind of test: LTEA_HepaRG_GADD45G: Life Technologies and Expression Analysis (LTEA) Assay for growth arrest and DNA damage 45 (GADD45G) using HepaRG (AID 2283499). In short, it runs like this:
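Differentiated human HepaRG cells, 48 h post-plating, exposed 48 h in serum-free induction medium to 8 half-log concentrations (top 100 uM, 0.5% DMSO) in duplicate. GADD45G mRNA measured by Fluidigm TaqMan qRT-PCR, normalized to ACTB, GAPDH, POLR2A; bidirectional fit versus DMSO.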

Read-out in test [12]: Glutamate-cysteine ligase regulatory (GCLM), GCLM (gene 2730)
Briefly: LTEA_HepaRG_GCLM: Life Technologies and Expression Analysis (LTEA) Assay for Glutamate-cysteine ligase regulatory (GCLM) using HepaRG (AID 2283500). In outline:
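HepaRG, 48 h dosing, 100 uM top, half-log x8, 0.5% DMSO vehicle. Readout: GCLM mRNA by TaqMan qRT-PCR, housekeeping-normalized (ACTB/GAPDH/POLR2A). Curves fit bidirectionally vs DMSO baseline.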

Read-out in test [13]: Hypoxia-inducible factor 1-alpha (Homo sapiens) (UniProt Q16665)
Kind of test: LTEA_HepaRG_HIF1A: Life Technologies and Expression Analysis (LTEA) Assay for Hypoxia-inducible factor 1 (HIF1A) Trancription factor using HepaRG (AID 2283503). In outline: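 Gain- or loss-of-signal HIF1A mRNA changes are fitted against a DMSO baseline. HepaRG cultures receive eight concentrations, highest 100 uM, for 48 h in serum-free induction medium with 0.5% DMSO.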

Read-out in test [14]: 3-Hydroxy-3-Methylglutaryl-CoA Synthase 2 (HMGCS2), HMGCS2 (gene 3158)
Kind of test: LTEA_HepaRG_HMGCS2: Life Technologies and Expression Analysis (LTEA) Assay for 3-Hydroxy-3-Methylglutaryl-CoA Synthase 2 (HMGCS2) using HepaRG (AID 2283504). In short, it runs like this: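 Human HepaRG cells in serum-free induction medium were exposed in duplicate for 48 h to 8-point half-log series from 100 uM top in 0.5% DMSO. HMGCS2 mRNA measured by TaqMan qRT-PCR, normalised to ACTB, GAPDH, POLR2A; bidirectional fit versus DMSO.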

Read-out in test [15]: HGF (gene 3082)
Briefly: LTEA_HepaRG_HGF: Life Technologies and Expression Analysis (LTEA) Assay for Hepatocyte Growth Facto (HGF) using HepaRG (AID 2283505). In outline: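 Differentiated HepaRG cells in serum-free induction medium exposed 48 h in duplicate, 8 half-log concentrations from 100 uM in 0.5% DMSO. HGF mRNA by qRT-PCR, normalised to ACTB, GAPDH, POLR2A; bidirectional fitting.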

Read-out in test [16]: Insulin Like Growth Factor 1 (IGF1), IGF1 (gene 3479)
Kind of test: LTEA_HepaRG_IGF1: Life Technologies and Expression Analysis (LTEA) Assay for Insulin Like Growth Factor 1 (IGF1) using HepaRG (AID 2283506). In short, it runs like this: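 qRT-PCR readout of IGF1 mRNA, normalized to three housekeeping genes, after 48 h chemical exposure of HepaRG cells. Concentrations: 8-point half-log series, top 100 uM, 0.5% DMSO vehicle. Gain or loss fitted against DMSO baseline.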

Read-out in test [17]: Intercellular Adhesion Molecule 1 (ICAM1), ICAM1 (gene 3383)
Briefly: LTEA_HepaRG_ICAM1: Life Technologies and Expression Analysis (LTEA) Assay for Intercellular Adhesion Molecule 1 (ICAM1) using HepaRG (AID 2283507). In short, it runs like this: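 Differentiated human HepaRG cells in serum-free induction medium exposed 48 h in duplicate to 8 half-log concentrations (top 100 uM, 0.5% DMSO). ICAM1 mRNA quantified by TaqMan qRT-PCR, normalized to ACTB, GAPDH and POLR2A; bidirectional fitting versus DMSO.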

Read-out in test [18]: Cytochrome P450 7A1 (Homo sapiens) (UniProt P22680)
Kind of test: LTEA_HepaRG_CYP7A1: Life Technologies and Expression Analysis (LTEA) Assay for Cytochrome P450 7A1 (CYP7A1) using HepaRG (AID 2283496). In outline:
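Using 0.5% DMSO as vehicle and baseline, chemicals were tested in duplicate over an 8-point range from 100 uM on HepaRG cells for 48 h; qRT-PCR signals were normalised to ACTB, GAPDH and POLR2A.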

Read-out in test [19]: Glutathione S-transferase M3 (GSTM3), GSTM3 (gene 2947)
Briefly: LTEA_HepaRG_GSTM3: Life Technologies and Expression Analysis (LTEA) Assay for Glutathione S-transferase M3 (GSTM3) using HepaRG (AID 2283501). In outline: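 Differentiated human HepaRG cells were exposed in duplicate for 48 h in serum-free induction medium, 8 points from 100 uM top in half-log steps, 0.5% DMSO. GSTM3 mRNA was measured by TaqMan qRT-PCR, normalized to ACTB, GAPDH and POLR2A; bidirectional fit versus DMSO.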

Read-out in test [20]: Heat shock 70 kDa protein 1 (HSPA1A), gene 3303
Briefly: LTEA_HepaRG_HSPA1A: Life Technologies and Expression Analysis (LTEA) Assay for Heat shock 70 kDa protein 1 (HSPA1A) using HepaRG (AID 2283502). In outline: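 HepaRG, 48 h exposure, 8-pt half-log CRC from 100 uM in 0.5% DMSO, duplicates. Readout: TaqMan qRT-PCR of HSPA1A mRNA, housekeeping-normalized (ACTB/GAPDH/POLR2A). Bidirectional fit vs 0.5% DMSO baseline.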

The source made the active and inactive calls. How the source made its calls: active means hit-call score of the fitted dose curve at least 0.9, where 1 is the maximum; inactive means score below 0.9.

Hypoxia-inducible factor 1-alpha (Homo sapiens), sequence (Q16665 whole entry, looked up): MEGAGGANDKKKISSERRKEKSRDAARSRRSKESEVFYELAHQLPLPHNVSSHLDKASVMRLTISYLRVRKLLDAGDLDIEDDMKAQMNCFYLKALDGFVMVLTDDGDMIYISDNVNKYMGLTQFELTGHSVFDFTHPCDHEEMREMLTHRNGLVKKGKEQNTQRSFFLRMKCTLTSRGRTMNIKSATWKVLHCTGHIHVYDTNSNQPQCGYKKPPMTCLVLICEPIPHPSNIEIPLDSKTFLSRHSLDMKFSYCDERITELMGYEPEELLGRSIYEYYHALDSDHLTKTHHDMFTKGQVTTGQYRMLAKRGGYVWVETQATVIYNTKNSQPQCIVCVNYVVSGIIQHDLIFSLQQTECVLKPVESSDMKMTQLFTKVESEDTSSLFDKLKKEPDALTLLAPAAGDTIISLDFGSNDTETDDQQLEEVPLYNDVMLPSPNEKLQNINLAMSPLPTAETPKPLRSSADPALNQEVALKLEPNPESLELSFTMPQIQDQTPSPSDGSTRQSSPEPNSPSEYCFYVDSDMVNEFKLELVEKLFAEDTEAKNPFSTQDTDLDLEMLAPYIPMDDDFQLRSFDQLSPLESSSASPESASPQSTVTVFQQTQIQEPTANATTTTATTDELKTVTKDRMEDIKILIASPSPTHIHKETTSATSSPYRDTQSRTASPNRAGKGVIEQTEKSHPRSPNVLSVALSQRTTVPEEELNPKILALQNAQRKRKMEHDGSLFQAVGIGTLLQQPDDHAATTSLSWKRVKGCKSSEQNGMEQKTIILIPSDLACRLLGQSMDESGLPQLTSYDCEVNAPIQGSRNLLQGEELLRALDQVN
Cytochrome P450 3A7 (Homo sapiens), sequence (P24462 whole entry, looked up): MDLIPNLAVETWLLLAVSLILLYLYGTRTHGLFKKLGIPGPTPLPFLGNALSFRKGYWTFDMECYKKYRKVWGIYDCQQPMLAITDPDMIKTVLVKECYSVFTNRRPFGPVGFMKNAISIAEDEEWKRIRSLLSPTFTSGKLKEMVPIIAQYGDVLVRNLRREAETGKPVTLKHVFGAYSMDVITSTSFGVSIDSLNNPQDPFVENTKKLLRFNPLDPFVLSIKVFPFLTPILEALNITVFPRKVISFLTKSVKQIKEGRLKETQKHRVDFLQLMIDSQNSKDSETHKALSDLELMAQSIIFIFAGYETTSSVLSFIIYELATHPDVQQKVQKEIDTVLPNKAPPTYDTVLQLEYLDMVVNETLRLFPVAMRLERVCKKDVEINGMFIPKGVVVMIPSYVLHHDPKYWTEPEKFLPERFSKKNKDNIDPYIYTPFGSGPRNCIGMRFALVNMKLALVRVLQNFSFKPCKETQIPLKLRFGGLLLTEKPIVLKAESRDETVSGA

Take `COP(=O)(OC)SCn1c(=O)oc2cc(Cl)cnc21`: the call in [1], in test [2], in test [3], in [4], in test [7] and in [10] was inactive. Moreover, the call in [11], in [12], in test [13], in [14], in test [16] and in test [17] was inactive. The AC50 (in general, the concentration giving half of the maximal activity seen) in test [5] was 50 µM (active); in [6], 37.8 µM (active); in [8], 46.7 µM (active); in [9], 65 µM (active); in test [15] it was 65.9 µM (active).
For the compound `CSc1nc(NC(C)C)nc(NC(C)C)n1`, the compound was called inactive in test [1], in test [2], in test [3], in test [4], in [6] and in test [10]. The result in [12], in [19], in [20], in test [13], in [15] and in test [17] was inactive. Moreover, the AC50 in [5] was 1.17 µM (active); in [7] it was 44.1 µM (active); in test [8], 24.3 µM (active); in test [18] it was 50 µM (active); in test [9] it was 81.6 µM (active); in test [11] it was 64.7 µM (active). For the same compound, in [14], the half-maximal activity concentration (AC50) is 50 µM (active).
Regarding `Cc1ccn2nc(S(=O)(=O)Nc3c(F)cccc3F)nc2n1`, the compound was classed as inactive in test [1], in test [2], in test [3], in test [4], in test [5] and in [6]. The compound was called inactive in test [7], in test [8], in test [18], in [9], in test [10] and in test [11]. Further, the outcome in [13], in test [14], in [15] and in [17] was inactive.
